# Measured values published in PubChem BioAssay (NCATS).
# Several values for one entry are separate records, joined by “and”; a condition that tells them apart may be missing. Identical values can stand only once. Results filed as inconclusive are left out. A call without a number means that no potency is given here. Activity calls are given as the source filed them. Unless noted, calls come from the whole dose curve; as a rule, active = well fitted curve in the direction sought with a large enough effect; inconclusive = small, poorly fitted or top-dose-only effect, or another doubt; inactive = no such curve, though single readings can be large; an effect the other way counts as inactive or inconclusive.
# How the values were obtained:
# [1] = qHTS assay for environmental chemicals that activate the Aryl hydrocarbon Receptor (AhR) signaling pathway (AID 651777); details: 1A2-DRE human hepatoma cells, luciferase, 24 h; activation: stronger effect = higher value; note: nearly all actives have a fitted effect of over 15% in size
# Outline: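 Concentration–response screening used 1,200 1A2-DRE cells per well, 24 hr compound exposure (37 C, 5% CO2), and One-Glo luminescence as the AhR-driven CYP1A2 reporter signal.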
# [2] = target: Peroxisome proliferator-activated receptor alpha (Homo sapiens) (UniProt Q07869); test: qHTS assay for small molecule agonists of the peroxisome proliferator-activated receptor alpha (PPARalpha) signaling pathway (AID 651778); details: PathHunter PPARalpha complementation, chemiluminescence, 6 h; max response: stronger effect = higher value; note: potency is the fitted concentration of half-maximal effect
# Outline: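 Cells plated at 2,000/well and held overnight at 37 C, 5% CO2, then compound added by pin tool for 6 hr; after PathHunter detection reagent and 60 min at room temperature, chemiluminescence from enzyme complementation was read.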
# [3] = target: Arylsulfatase A (Homo sapiens) (UniProt P15289); test: qHTS screen for enhancers of Arylsulfatase A (ASA1): LOPAC Validation Assay (AID 720538)
# Outline: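 SV40-transformed skin fibroblasts from an MLD patient (ASA-I179S) were treated with compounds for 48h at 37 degree C, then lysed with 0.5mM pNCS final substrate for 14h at room temperature; NaOH stop, fluorescence read (Ex=525 nm; Em=598 nm).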
# [4] = qHTS for compounds that reverse cellular toxicity of Amyloid beta (A-beta) peptide in yeast: LOPAC Validation Assay (AID 720559)
# Outline: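 Yeast cells expressing toxic A-beta were combined with pinned compounds in growth medium and incubated 48 hr at 30 C. Growth was read as absorbance at 600 nm and normalized to DMSO and to an equimolar FeCl3/clioquinol positive control.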
# [5] = qHTS for Activators of Parkin Expression: LOPAC Validation Assay (NLuc Reporter) (AID 720572)
# Outline: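 Cells harboring the Parkin-promoter coincidence reporter were treated for 24 h at seven concentrations. NLuc output was measured sequentially after the FLuc channel and scaled between DMSO and positive control values.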
# [6] = qHTS for Activators of Parkin Expression: LOPAC Validation Assay (FLuc Reporter) (AID 720573)
# Outline: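 Neuronal cell line stably carrying FLuc/NLuc coincidence reporter under Parkin promoter; cells plated 24 h, then compounds added in 7-point dose response for 24 h at 37 C. FLuc luminescence read; normalized to DMSO and positive control (100%).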
# [7] = qHTS assay for small molecule agonists of the antioxidant response element (ARE) signaling pathway measured by Nrf2-dependant transcriptional activity (AID 720636; active = well fitted curve in the direction sought with a large enough effect in the repeat runs; an effect the other way counts as inactive or inconclusive;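 note: HepG2 cells with an ARE-driven luciferase reporter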)
# Outline: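 Attachment 6 hr at 37 C, then compound versus DMSO vehicle for 16 hr in ARE-luc HepG2 cells (1% dialyzed FBS); luminescence recorded 30 min after ONE-Glo addition at room temperature.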
# [8] = qHTS assay for small molecule agonists of the antioxidant response element (ARE) signaling pathway measured by Nrf2-dependant transcriptional activity - cell viability counter screen (AID 720653; active = well fitted curve in the direction sought with a large enough effect in the repeat runs; an effect the other way counts as inactive or inconclusive); details: ARE-bla HepG2 viability, CellTiter-Glo ATP luminescence, 16 h; max response: stronger effect = lower value
# Outline: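 ARE-bla HepG2 cells (2,000/well) rested 5 hrs at 37C/5% CO2, then exposed to compounds in DMSO for 16 hrs. Viability was read in the same wells as intracellular ATP by luminescence, 30 min at room temperature after reagent addition.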
# [9] = target: T1, Hexokinase-4 (Homo sapiens) + Glucokinase regulatory protein (Homo sapiens) (UniProt P35557+Q14397); test: qHTS assay for inhibitors of recombinant human GCK-GKRP interaction: Diaphorase-coupled assay (AID 743205)
# Outline: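 GST-GCK (10 nM) with FLAG-GKRP (10 nM), 5 mM glucose and 0.4 mM ATP in pH 7.6 Hepes; compounds preincubated 20 min with substrate. G6PDH/diaphorase coupling converts resazurin to resorufin, read kinetically (ex 525/em 590 nm) for 30 min.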
# [10] = target: T1, Hexokinase-4 (Homo sapiens) + Glucokinase regulatory protein (Homo sapiens); test: qHTS assay for inhibitors of recombinant human GCK-GKRP interaction: ADP-Glo assay (AID 743206)
# Outline: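 Pin-transferred compounds meet a 15 nM GST-GCK/15 nM FLAG-GKRP/2 uM S6P mix (dispense concentrations). ATP is then added to 0.4 mM final with 5 mM glucose, and the reaction runs 60 min at room temperature. ADP is quantified luminescently.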
# [11] = target: T1, Hexokinase-4 (Homo sapiens) + Glucokinase regulatory protein (Homo sapiens); test: qHTS assay for inhibitors of recombinant human GCK-GKRP interaction: HTRF assay (AID 743207)
# Outline: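 GST-GCK and FLAG-GKRP (5 nM each) were combined with 2 uM S6P in pH 7.1 Hepes/MgCl2/KCl/DTT buffer, then compound and anti-FLAG XL665/anti-GST K antibodies were added. After 60 min at room temperature, HTRF 665/615 nm emission was read.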
# [12] = qHTS assay for cell viability of the p53RE-bla HCT-116 cell line (AID 743292); note: nearly all actives have a fitted effect of over 55% in size
# Outline: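 Compound-exposed HCT-116 (p53RE-bla) cells, 4,000 per well, were kept 16 h at 37 C following a 5 h preincubation. Cell number was estimated from total ATP by CellTiter-Glo luminescence read after 30 min at room temperature.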
# [13] = qHTS Assay for Identifying Gametocytocidal Compounds (AID 743244);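 note: actives lower the fluorescent signal which means gametocytes are killed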; details: P. falciparum 3D7 stage III-V gametocytes, alamarBlue, 72 h; max response: stronger effect = lower value
# Outline: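 Using 20,000 stage III–V 3D7 gametocytes per well, compounds were incubated 72 h under 37 °C/5% CO2. Viability was then assessed by 24 h alamarBlue reduction, measured fluorometrically at 525/598 nm.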
# [14] = qHTS assay for cell viability of HEK293 cells (AID 743288); details: ATP luminescence (CellTiter-Glo), 18 h; max response: stronger effect = lower value; note: nearly all actives have a fitted effect of over 50% in size
# Outline: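 After 18 h compound exposure at 37 C, parental HEK293 cells (2,000/well) are lysed with CellTiter-Glo and luminescence is read following 30 min at room temperature.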
# [15] = target: Tyrosine-protein kinase Yes (Homo sapiens) (UniProt P07947); test: qHTS for small molecule inhibitors of Yes1 kinase: Primary Screen (AID 686947); note: nearly all actives have a fitted effect of over 60% in size
# Outline: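 ADP-Glo luminescence reports ADP formed by 4 nM Yes1 phosphorylating poly(E4Y) (0.3 mg/mL) with 0.1 mM ATP for 60 min at room temperature, following 20 min compound preincubation; normalised between DMSO wells with and without enzyme.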
# [16] = qHTS for small molecule inhibitors of Yes1 kinase: Counter Assay (AID 686950);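 note: no kinase present so only ADP-Glo detection of a fixed ADP amount is tested; luminescence from ADP-Glo reporting ADP in a fixed ATP and ADP mixture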
# Outline: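 Measuring interference with ADP-Glo, the assay ran 60 min at room temperature on an ATP/ADP mix lacking enzyme. Values were normalized to ATP-plus-ADP (maximum) and ATP-only (minimum) DMSO controls.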
# [17] = qHTS profiling for inhibitors of Plasmodium falciparum (3D7) proliferation (AID 743322);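 note: infected erythrocytes exposed to compound for 72 h before lysis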; details: P. falciparum 3D7 proliferation, at 28.7 µM (top of the series)
# Outline: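 Parasite DNA was quantified by SYBR Green I fluorescence (ex 485, em 535 nm) after overnight lysis in saponin/Triton buffer at room temperature. Cultures at 0.3% parasitemia and 2.5% hematocrit were first exposed to compound for 72 h at 37 C; signals were normalised to artemisinin (0.29 uM) and vehicle wells.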
# [18] = target: Nuclear receptor ROR-gamma (Homo sapiens) (UniProt P51449); test: qHTS assay for small molecule antagonists of the retinoid-related orphan receptor gamma (ROR-gamma) signaling pathway (AID 651802);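 note: CHO cells with doxycycline-induced ROR-gamma expression; nearly all actives have a fitted effect of over 60% in size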
# Outline: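 Steps: cells dispensed; compound or DMSO transferred by pin tool; doxycycline added to induce the ROR response element-driven luciferase; plates held 16hr at 37C; ONE-Glo added and luminescence measured.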
# [19] = qHTS assay for small molecule antagonists of the retinoid-related orphan receptor gamma (ROR-gamma) signaling pathway - cell viability counter screen (AID 720652; active = well fitted curve in the direction sought with a large enough effect in the repeat runs; an effect the other way counts as inactive or inconclusive;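 note: CHO reporter cells with doxycycline-induced ROR-gamma expression; compound exposure lasted 16 hr before ATP read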)
# Outline: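 Steps: seed CHO cells bearing TET-inducible ROR and ROR response element-luciferase; rest 5 hr at 37 C; add compound, then doxycycline; incubate 16 hr; add CellTiter-Glo and read luminescence as ATP-based viability.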
# Sequence of Peroxisome proliferator-activated receptor alpha (Homo sapiens) (Q07869 whole entry, looked up): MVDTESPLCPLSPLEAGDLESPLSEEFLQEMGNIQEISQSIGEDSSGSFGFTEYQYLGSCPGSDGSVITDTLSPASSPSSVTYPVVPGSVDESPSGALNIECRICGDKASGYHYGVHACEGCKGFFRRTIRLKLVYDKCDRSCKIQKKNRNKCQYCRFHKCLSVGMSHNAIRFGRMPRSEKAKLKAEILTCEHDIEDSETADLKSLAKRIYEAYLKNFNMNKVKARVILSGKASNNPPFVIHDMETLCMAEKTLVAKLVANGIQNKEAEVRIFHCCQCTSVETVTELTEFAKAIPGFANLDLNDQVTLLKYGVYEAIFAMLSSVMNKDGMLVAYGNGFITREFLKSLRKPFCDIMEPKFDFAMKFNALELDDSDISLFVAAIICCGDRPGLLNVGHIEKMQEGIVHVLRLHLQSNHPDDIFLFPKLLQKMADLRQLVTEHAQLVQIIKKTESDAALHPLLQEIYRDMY
# Sequence of Arylsulfatase A (Homo sapiens) (P15289 whole entry, looked up): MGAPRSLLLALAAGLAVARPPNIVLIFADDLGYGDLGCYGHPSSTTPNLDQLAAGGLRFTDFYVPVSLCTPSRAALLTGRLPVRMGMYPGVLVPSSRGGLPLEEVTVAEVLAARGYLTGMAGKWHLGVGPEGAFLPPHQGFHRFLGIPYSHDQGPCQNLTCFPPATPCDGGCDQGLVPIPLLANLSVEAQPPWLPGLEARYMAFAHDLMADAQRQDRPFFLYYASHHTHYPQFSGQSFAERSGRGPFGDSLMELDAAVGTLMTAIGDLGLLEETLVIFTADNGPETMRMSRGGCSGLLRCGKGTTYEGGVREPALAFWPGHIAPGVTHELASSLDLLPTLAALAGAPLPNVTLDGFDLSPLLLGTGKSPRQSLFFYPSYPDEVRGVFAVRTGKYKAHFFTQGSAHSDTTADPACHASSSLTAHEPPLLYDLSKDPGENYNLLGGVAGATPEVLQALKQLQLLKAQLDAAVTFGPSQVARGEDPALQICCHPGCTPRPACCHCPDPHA
# T1 sequence (P35557 whole entry, looked up): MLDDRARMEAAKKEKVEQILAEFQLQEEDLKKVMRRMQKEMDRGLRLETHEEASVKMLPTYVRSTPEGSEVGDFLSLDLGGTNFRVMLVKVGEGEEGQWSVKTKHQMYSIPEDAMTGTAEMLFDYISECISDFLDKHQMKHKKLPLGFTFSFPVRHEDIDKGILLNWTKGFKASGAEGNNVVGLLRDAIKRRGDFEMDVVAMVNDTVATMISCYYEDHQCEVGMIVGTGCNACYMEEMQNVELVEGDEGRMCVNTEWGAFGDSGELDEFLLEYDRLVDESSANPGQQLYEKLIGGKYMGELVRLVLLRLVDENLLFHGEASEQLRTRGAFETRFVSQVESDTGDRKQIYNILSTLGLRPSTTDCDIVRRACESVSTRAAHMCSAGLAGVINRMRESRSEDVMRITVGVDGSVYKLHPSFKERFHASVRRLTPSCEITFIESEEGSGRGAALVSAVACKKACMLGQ
# T1 sequence (Q14397 whole entry, looked up): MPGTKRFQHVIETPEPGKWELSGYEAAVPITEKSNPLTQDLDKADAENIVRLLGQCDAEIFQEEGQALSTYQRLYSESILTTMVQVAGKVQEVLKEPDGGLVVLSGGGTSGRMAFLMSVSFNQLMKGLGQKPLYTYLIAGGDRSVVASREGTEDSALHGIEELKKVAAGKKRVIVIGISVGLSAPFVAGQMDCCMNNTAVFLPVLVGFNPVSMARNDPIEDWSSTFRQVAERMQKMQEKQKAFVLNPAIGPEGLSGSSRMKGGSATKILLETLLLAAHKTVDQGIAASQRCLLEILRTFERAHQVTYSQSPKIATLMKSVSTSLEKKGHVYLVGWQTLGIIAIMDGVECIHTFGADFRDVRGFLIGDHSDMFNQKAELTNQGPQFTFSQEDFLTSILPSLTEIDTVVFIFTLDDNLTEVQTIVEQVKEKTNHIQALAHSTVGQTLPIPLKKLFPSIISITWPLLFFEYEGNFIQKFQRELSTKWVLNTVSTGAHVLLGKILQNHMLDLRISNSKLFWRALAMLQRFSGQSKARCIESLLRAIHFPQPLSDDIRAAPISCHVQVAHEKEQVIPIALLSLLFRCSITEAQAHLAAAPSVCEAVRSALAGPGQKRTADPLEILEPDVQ
# Sequence of Nuclear receptor ROR-gamma (Homo sapiens) (P51449 whole entry, looked up): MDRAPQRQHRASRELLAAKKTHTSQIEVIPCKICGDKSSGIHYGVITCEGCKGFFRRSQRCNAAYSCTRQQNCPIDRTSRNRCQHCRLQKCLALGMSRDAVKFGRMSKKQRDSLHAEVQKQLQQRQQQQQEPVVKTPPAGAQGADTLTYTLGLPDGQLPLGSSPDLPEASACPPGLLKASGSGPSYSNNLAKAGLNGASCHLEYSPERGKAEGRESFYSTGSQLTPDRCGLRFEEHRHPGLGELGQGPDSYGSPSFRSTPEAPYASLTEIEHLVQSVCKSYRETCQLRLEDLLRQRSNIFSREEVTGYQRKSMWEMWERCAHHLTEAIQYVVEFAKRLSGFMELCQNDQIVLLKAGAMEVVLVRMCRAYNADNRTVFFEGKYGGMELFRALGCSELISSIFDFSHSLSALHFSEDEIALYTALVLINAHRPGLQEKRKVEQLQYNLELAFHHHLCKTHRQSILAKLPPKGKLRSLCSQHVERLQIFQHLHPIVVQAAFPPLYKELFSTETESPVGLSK
# Sequence of Tyrosine-protein kinase Yes (Homo sapiens) (P07947 whole entry, looked up): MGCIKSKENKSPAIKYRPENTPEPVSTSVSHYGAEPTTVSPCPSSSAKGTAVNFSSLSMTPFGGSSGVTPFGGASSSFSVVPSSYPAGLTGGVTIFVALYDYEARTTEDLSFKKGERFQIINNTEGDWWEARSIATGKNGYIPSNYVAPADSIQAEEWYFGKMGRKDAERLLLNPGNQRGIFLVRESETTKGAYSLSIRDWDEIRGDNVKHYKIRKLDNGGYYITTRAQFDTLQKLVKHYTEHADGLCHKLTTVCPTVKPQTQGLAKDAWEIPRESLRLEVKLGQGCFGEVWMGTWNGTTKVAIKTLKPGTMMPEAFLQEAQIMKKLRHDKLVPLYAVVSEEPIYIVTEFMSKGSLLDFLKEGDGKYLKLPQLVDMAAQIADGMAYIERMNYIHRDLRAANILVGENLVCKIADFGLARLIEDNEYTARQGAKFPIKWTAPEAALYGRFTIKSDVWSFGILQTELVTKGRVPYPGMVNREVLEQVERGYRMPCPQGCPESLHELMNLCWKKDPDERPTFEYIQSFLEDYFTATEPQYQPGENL
SMILES,activation [1],max response [2],Potency [3],outcome [4],outcome [5],Potency [6],outcome [7],max response [8],Potency [9],Potency [10],Potency [11],Potency [12],max response [13],max response [14],Potency [15],outcome [16],remaining parasite growth % (stronger effect = lower value) [17],Potency [2],Potency [18],Potency [19]
CC#C[C@]1(O)CC[C@H]2[C@@H]3CCC4=CC(=O)CCC4=C3[C@@H](c3ccc(N(C)C)cc3)C[C@@]21C,14.1% (inactive),-3.32% (inactive),inactive,inactive,inactive,inactive,inactive,-29.2% (inactive),inactive,inactive,inactive,inactive,–,–,–,–,–,–,–,–
N[C@@H](Cc1c[nH]c2ccc(O)cc12)C(=O)O,–,-1.51% (inactive),inactive,inactive,inactive,inactive,inactive,-3.27% (inactive),inactive,inactive,inactive,inactive,-0.101% (inactive) and -5.53% (inactive),3.87% (inactive),–,–,–,–,–,–
Cn1ccc2cc3c(cc21)CCN3C(=O)Nc1cccnc1,–,–,–,inactive,inactive,–,–,–,inactive,inactive,inactive,–,16% (inactive) and 23.5% (inactive),–,inactive,inactive,25%,–,–,–
CC(C)(Oc1ccc(C2CC2(Cl)Cl)cc1)C(=O)O (centres undefined),–,–,inactive,inactive,inactive,inactive,inactive,10.6% (inactive),inactive,inactive,inactive,inactive,2.49% (inactive) and 6.24% (inactive),-8.57% (inactive),–,–,–,14.1 µM (active),–,–
NCCS(=O)(=O)O,-0.375% (inactive),5.59% (inactive),inactive,inactive,inactive,inactive,inactive,5.47% (inactive),inactive,inactive,inactive,inactive,-8.78% (inactive) and 22.4% (inactive),10.5% (inactive),–,–,–,–,inactive,inactive
Cn1c(=O)c2c(ncn2C)n(C)c1=O,-0.0272% (inactive) and 0.654% (inactive),-7.69% (inactive) and -2.94% (inactive),inactive,inactive,inactive,inactive,inactive,6.29% (inactive) and 2.32% (inactive),inactive,inactive,inactive,inactive,-4.77% (inactive) and 11.8% (inactive),0.413% (inactive) and -8.15% (inactive),–,–,–,–,inactive,inactive
